From PubChem
This is a sample that favours compounds with a hit; in the whole collection about 6.7% have one here.
C diff HTS – inhibitors of Clostridium difficile growth. AID 1259249. growth activity, negative = inhibition, % at 16 µg/mL (by protocol). Clostridium difficile clinical isolate growth, OD600, 24 h; active compounds read low. 86,000 compounds, 0.25% hits;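 active = mean growth activity at or below -80% and every replicate also at or below -80%; inconclusive = mean at or below -80% but some replicate above -80%; inactive = mean growth activity above -80%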;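 also: 0% = DMSO wells and -100% = levofloxacin 16 µg/mL wells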
Pf Dd2 growth – blocks growth of Plasmodium falciparum Dd2 parasites. P. falciparum Dd2 growth, SYBR Green, 72 h; active compounds read low. activity change, % at 10 µM. 94,000 compounds, 2.3% hits. AID 1159554; in the data active = activity change below about -80%; inconclusive = no clear call, values can overlap the other calls
T cruzi growth – blocks T. cruzi growth in NIH3T3 culture. T. cruzi beta-gal in NIH3T3, GalScreen luminescence, 90 h. inhibition, % at 8.34 µM. 77,000 compounds, 5.9% hits;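 active = mean inhibition above about 93%, with at least 55% of replicates each passing it, limit read from the data, passing the limit was not always enough; inconclusive = only one of those two conditions holds; inactive = neither condition holds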
Active calls of the source: *; u = inconclusive; x = not tested or not shown.

SMILES	C diff HTS	Pf Dd2 growth	T cruzi growth
OC[C@H]1[C@@H](c2ccc(Br)cc2)[C@H]2CN(Cc3ccccn3)CCCCN21	4	19	25
CCCN1C[C@@H](C)[C@@H](OC)CN(C)C(=O)c2ccc(NC(=O)c3ccc(F)cc3)cc2OC[C@H]1C	0	-26	-32
C[C@@H]1CN([C@@H](C)CO)C(=O)c2cccc(NC(=O)c3nc4ccccc4s3)c2O[C@H]1CN(C)C(=O)Nc1cccc2ccccc12	x	-94*	47
Cc1ccc(S(=O)(=O)N[C@H]2CC[C@@H](CCNC(=O)Cc3ccccn3)O[C@H]2CO)cc1	5	-7	79
C[C@@H]1CN([C@H](C)CO)C(=O)c2cc(NC(=O)Nc3cccc4ccccc34)ccc2O[C@@H](C)CCCCO[C@@H]1CN(C)S(=O)(=O)c1ccccc1	2	-93*	x
CN(C)C(=O)c1cccc(-c2ccc([C@@H]3[C@@H](CO)N4C(=O)CN(C(=O)C5CCCCC5)C[C@H]34)cc2)c1	-8	18	x
C[C@H](CO)N1C[C@H](C)[C@H](CN(C)Cc2ccc(C(F)(F)F)cc2)Oc2c(NC(=O)Nc3ccc4c(c3)OCO4)cccc2C1=O	5	-9	87
C[C@@H]1CN([C@@H](C)CO)C(=O)c2cc(NS(C)(=O)=O)ccc2O[C@@H](C)CCCCO[C@@H]1CN(C)C(=O)Nc1ccc(C(F)(F)F)cc1	2	-43	x
Cc1ccccc1S(=O)(=O)N1[C@H](CO)[C@@H](c2ccc(C#CC3CC3)cc2)[C@@H]1C#N	5	-87*	89
CO[C@H]1CN(C)C(=O)c2ccc(NC(=O)C3CC3)cc2OC[C@@H](C)N(Cc2cc(F)ccc2F)C[C@H]1C	x	-7	40
C[C@@H]1CCCCO[C@H](CN(C)C(=O)Nc2cccc3ccccc23)[C@H](C)CN([C@H](C)CO)C(=O)c2cc(NS(C)(=O)=O)ccc2O1	3	-59	11
CCS(=O)(=O)N1CC2(C1)[C@@H](c1ccccc1)[C@H](CO)N2Cc1ccc(F)cc1	-1	-83*	x
Cc1ccc(S(=O)(=O)N2CC[C@@H]3[C@H](CO)Nc4ccc(-c5cccc(C(=O)N(C)C)c5)cc4[C@@H]32)cc1	10	-32	11
COc1ccc(S(=O)(=O)Nc2ccc3c(c2)C(=O)N([C@@H](C)CO)C[C@@H](C)[C@@H](CN(C)C(=O)Nc2ccc(C(F)(F)F)cc2)OCCCC[C@H](C)O3)cc1	9	-87*	74
COc1ccc(-c2ccc3c(c2)[C@@H]2[C@@H](CCN2C(=O)CN2CCOCC2)[C@@H](CO)N3)cc1	-19	-12	60
CO[C@H](CN(C)Cc1ccc(-c2ccccn2)cc1)[C@@H](C)CN(C(=O)Nc1ccc(F)cc1)[C@H](C)CO	x	-31	90
C[C@@H]1CN([C@@H](C)CO)C(=O)c2cc(NC(=O)Nc3ccc(C(F)(F)F)cc3)ccc2O[C@H]1CN(C)CC1CCCCC1	-2	-86*	57
CO[C@@H]1CN(C)C(=O)c2cc(NC(C)=O)ccc2OC[C@H](C)N(Cc2ccncc2)C[C@H]1C	x	-31	-30
C[C@@H]1CCCCO[C@H](CN(C)S(=O)(=O)c2cccs2)[C@H](C)CN([C@@H](C)CO)C(=O)c2cc(NC(=O)Nc3cccc4ccccc34)ccc2O1	x	-54	19
N#Cc1ccc(-c2ccc3c(c2)[C@H]2[C@H](CCN2C(=O)C2CC2)[C@H](CO)N3)cc1	-9	12	93
COc1ccc2c3c(n(C)c2c1)[C@H](CO)NCC31CCN(Cc2cc(-c3ccccc3)on2)CC1	-7	-91*	x
COc1ccccc1-c1ccc2c(c1)[C@@H]1[C@@H](CCN1S(=O)(=O)c1ccccc1OC)[C@H](CO)N2	40	-58	26
C[C@@H]1CCCCO[C@H](CN(C)C(=O)Nc2ccc(C(F)(F)F)cc2)[C@@H](C)CN([C@@H](C)CO)C(=O)c2cc(NC(=O)c3ccccc3)ccc2O1	7	-83*	93
C[C@H](CO)N1C[C@H](C)[C@H](CN(C)S(=O)(=O)c2cccs2)Oc2c(NC(=O)Nc3ccc(F)cc3)cccc2C1=O	15	-29	4
COc1ccccc1-c1ccc2c(c1)O[C@@H](CN(C)C(C)=O)[C@@H](C)CN([C@H](C)CO)S2(=O)=O	0	9	20
SMILES	C diff HTS	Pf Dd2 growth	T cruzi growth
O=C(Cc1ccccn1)NCC[C@H]1CC[C@@H](NS(=O)(=O)c2ccc(F)cc2)[C@@H](CO)O1	0	-19	-2
C[C@H](CO)N1C[C@H](C)[C@@H](CN(C)Cc2ccc3c(c2)OCO3)Oc2ccc(NC(=O)C3CC3)cc2C1=O	1	12	42
COc1ccc(C#Cc2ccc([C@H]3[C@H]4CN(C(=O)c5ccc(F)cc5)CC(=O)N4[C@H]3CO)cc2)cc1	-2	-85*	x
C[C@@H]1CN([C@@H](C)CO)C(=O)CCCn2nncc2CO[C@@H]1CN(C)C(=O)c1ccc2ccn(C)c2c1	-5	15	18
O=C(C[C@@H]1CC[C@H]2[C@@H](COC[C@@H](O)CN2CCC(F)(F)F)O1)NCC1CCCCC1	2	-18	65
O=C1CN(Cc2ccc(F)cc2)C[C@@H]2[C@@H](c3ccc(Br)cc3)[C@@H](CO)N12	6	39	x
COc1ccc(S(=O)(=O)Nc2ccc3c(c2)C(=O)N([C@@H](C)CO)C[C@@H](C)[C@@H](CN(C)C(=O)CCC(F)(F)F)OCCCC[C@H](C)O3)cc1	-4	-26	-48
CO[C@@H]1CN(C)C(=O)c2cc(NC(=O)CC(F)(F)F)ccc2OC[C@H](C)N(C(=O)C2CCOCC2)C[C@@H]1C	-4	-11	x
CO[C@H]1CN(C)C(=O)c2ccc(NS(C)(=O)=O)cc2OC[C@H](C)N(Cc2cncnc2)C[C@@H]1C	-3	70	x
C[C@@H]1CCCCO[C@@H](CN(C)C(=O)Nc2cccc3ccccc23)[C@@H](C)CN([C@H](C)CO)C(=O)c2cc(NC(=O)Cc3ccccc3)ccc2O1	19	-84*	-35
CNC[C@H]1Oc2cc(C#Cc3cccc(OC)c3)ccc2S(=O)(=O)N([C@@H](C)CO)C[C@@H]1C	5	-46	70
C[C@H](CO)N1C[C@H](C)[C@H](CN(C)C(=O)c2ccncc2)Oc2cc(C3=CCCCC3)ccc2S1(=O)=O	5	-30	77
COc1ccc2c3c(n(C)c2c1)[C@H](CO)NCC31CN(Cc2ccc(F)cc2)C1	75	-84*	x
CO[C@H]1CN(C)C(=O)c2ccc(NC(=O)CC(F)(F)F)cc2OC[C@H](C)NC[C@H]1C	-3	32	x
COc1ccc(S(=O)(=O)N(C)C[C@@H]2OCCCC[C@@H](C)Oc3ccc(NC(=O)Nc4cccc5ccccc45)cc3C(=O)N([C@@H](C)CO)C[C@@H]2C)cc1	8	-83*	23
C[C@@H]1CN([C@@H](C)CO)C(=O)c2cc(-c3cccc(C(=O)N(C)C)c3)cnc2O[C@H]1CN(C)S(=O)(=O)c1ccccc1	1	-8	x
COc1ccc(NC(=O)Nc2cccc3c2O[C@H](CN(C)Cc2ccc(Oc4ccccc4)cc2)[C@H](C)CN([C@@H](C)CO)C3=O)cc1	-61	-64	94
C[C@@H]1CN([C@H](C)CO)C(=O)Cc2cc(NC(=O)Nc3ccc(F)cc3)ccc2O[C@H]1CN(C)S(=O)(=O)c1ccc(Cl)cc1	-5	-22	-89
C[C@@H]1CCCCO[C@H](CN(C)C(=O)Nc2ccc(C(F)(F)F)cc2)[C@@H](C)CN([C@H](C)CO)C(=O)c2cc(NC(=O)C3CCCCC3)ccc2O1	-3	-84*	90
